Screening results from PubChem.
Only some compounds are listed: those with a hit (about 4.1% of all), similar ones and a draw of the others.
Mdm2-MdmX inh – inhibitors of human Mdm2/MdmX interaction. 330,000 tested, 3% active. SaOS-2 split-luciferase Mdm2/MdmX complementation, luminescence. AID 485346. inhibition, % at 8 µM;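 active = inhibition of at least 50% at 8 µM in the primary screen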
Target sequence (O15151 whole entry, looked up): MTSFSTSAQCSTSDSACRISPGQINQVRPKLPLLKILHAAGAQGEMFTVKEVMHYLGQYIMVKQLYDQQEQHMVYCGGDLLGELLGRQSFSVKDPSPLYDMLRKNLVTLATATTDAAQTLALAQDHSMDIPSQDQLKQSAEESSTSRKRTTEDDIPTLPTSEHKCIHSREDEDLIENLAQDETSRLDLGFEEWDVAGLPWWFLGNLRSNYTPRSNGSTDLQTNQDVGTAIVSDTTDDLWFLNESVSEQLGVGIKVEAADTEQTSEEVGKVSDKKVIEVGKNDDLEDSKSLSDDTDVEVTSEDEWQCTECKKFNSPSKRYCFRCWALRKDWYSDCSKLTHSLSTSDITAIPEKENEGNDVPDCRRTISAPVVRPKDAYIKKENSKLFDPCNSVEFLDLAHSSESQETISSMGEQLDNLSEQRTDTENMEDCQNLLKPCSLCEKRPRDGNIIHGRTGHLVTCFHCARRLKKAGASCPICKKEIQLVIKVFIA
Target sequence (Q00987 whole entry, looked up): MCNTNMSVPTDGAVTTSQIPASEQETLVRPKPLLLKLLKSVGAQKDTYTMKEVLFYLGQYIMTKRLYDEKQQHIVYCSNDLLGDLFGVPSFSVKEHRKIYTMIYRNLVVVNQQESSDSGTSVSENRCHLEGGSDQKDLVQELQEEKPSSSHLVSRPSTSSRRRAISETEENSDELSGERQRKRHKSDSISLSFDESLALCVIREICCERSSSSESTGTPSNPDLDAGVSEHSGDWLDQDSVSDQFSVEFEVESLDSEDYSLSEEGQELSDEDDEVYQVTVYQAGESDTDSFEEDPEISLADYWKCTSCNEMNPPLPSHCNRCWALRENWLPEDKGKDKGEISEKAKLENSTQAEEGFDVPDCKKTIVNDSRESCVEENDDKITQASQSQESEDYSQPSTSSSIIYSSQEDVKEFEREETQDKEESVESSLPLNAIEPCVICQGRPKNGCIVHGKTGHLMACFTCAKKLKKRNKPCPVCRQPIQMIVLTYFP
Beta apoptosis – blocks beta cell apoptosis; INS-1E cytokine-induced death, ATP luminescence, 48 h; percent of positive-control rescue, neutral wells zero; protection from apoptosis, % (no concentration beside the values); 300,000 tested, 0.8% active; AID 435005;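 active = Every replicate reaches about 75%, or at least half do and their mean reaches it too, limit read from the data; inconclusive = At least half of replicates reach the limit but their mean does not; inactive = Under half of replicates reach the limit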;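 note: higher means more ATP so stronger rescue from cytokine killing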
aSyn 5UTR inh – 5' untranslated region of α-synuclein, MLPCN primary screen; alpha-synuclein 5'UTR reporter, inhibitor activity; inhibition, % (tested at 7.5 µM); 300,000 tested, 0.82% active; AID 1813; in the data active = inhibition above about 60%; inconclusive = no clear call, values can overlap the other calls;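 note: H4 neuroglioblastoma cells stably carrying SNCA 5'UTR luciferase fusion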
A1 inh – inhibitors of the anti-apoptotic protein A1, read as caspase activation | MEF A1-2A-BIM cells, Caspase-Glo 3/7 luminescence, 3 h; percent of clofoctol response, vehicle zero | caspase activation, % (test concentration not listed) | 330,000 tested, 0.066% active | AID 2462;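 active = over half of replicate activation scores above 10%, or exactly half above 10 with the replicate mean above 10; inconclusive = replicate mean below 10 yet half the replicates above 10; inactive = over half of replicates below 10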
CSC inhib – cancer stem cell inhibition; cancer stem cell-like cells viability, luminescence; inhibition, % at 7.5 µM; 300,000 tested, 1.1% active; in the data active = inhibition above about 75%; inconclusive = no clear call, values can overlap the other calls; tested in HMLE shEcad cells
Hits are given with their value; – = inactive; ? = inconclusive; · = no result given.

SMILES	Mdm2-MdmX inh	Beta apoptosis	aSyn 5UTR inh	A1 inh	CSC inhib
COc1ccc(C)cc1Nc1n[n+](-c2ccccc2)c(-c2ccc(OC)c(OC)c2OC)s1	–	96	–	–	–
COc1cc(CCC(=O)NCc2ccc(F)cc2)cc(OC)c1OC	–	–	–	–	–
CCN(CC)Cc1c(O)ccc2occ(C(=O)c3ccc(OC)cc3)c12	–	–	–	–	–
Cc1cc(Nc2ccccc2)nc(-c2ccccc2O)n1	–	–	–	?	80.3
C[C@H](CO)N1C[C@H](C)[C@@H](CN(C)S(C)(=O)=O)Oc2ccc(NC(=O)c3ccncc3)cc2C1=O	–	–	·	–	·
CCCCN(CC)C(=O)c1oc2ccc(S(=O)(=O)N3CCCC3)cc2c1C	–	–	–	–	–
O=c1cc(N2CCCCC2)c(-c2ccccc2)nn1Cc1ccc(Cl)cc1	–	·	–	–	102.8
Cc1c2cnn(CC(=O)NCCCN3CC(C)CC(C)C3)c(=O)c2c(C)n1Cc1ccccc1Cl (stereo not drawn)	–	–	–	–	–
O=C(NCc1ccncc1)c1cccc(S(=O)(=O)Nc2ccc(F)cc2)c1	–	·	·	·	·
COc1cccc2sc(Nc3nc(-c4cc5ccccc5oc4=O)cs3)nc12	·	–	–	–	–
CC(C)c1ccc(/C=N/Nc2ccc(C(=O)O)cc2)cc1	–	–	85.0	–	–
CCn1cc(C(=O)O)c(=O)c2cc(F)c(N/N=C/c3ccccc3[N+](=O)[O-])cc21	–	97.2	–	?	–
COc1ccccc1-c1sc2cc3c(cc2c1-c1ccc2c(c1)OCO2)OCO3	–	–	·	–	–
Cc1c(Cl)cnc(NC(=O)COC(=O)c2ccc3ncsc3c2)c1Cl	–	–	67.1	–	–
CNC(C)C(=O)NC(C(=O)N1CCCC1C(=O)NNc1ccccc1)C(C)C (stereo not drawn)	–	–	·	–	98
COc1ccc(CCNC(=O)c2cc3c(=O)n4ccccc4nc3n(CCN3CCOCC3)c2=N)cc1	–	–	–	–	–
C=CCN1C(=O)N/C(=C/c2ccc(N3CCOCC3)o2)C1=O	–	109	–	–	–
N#C/C(=C(/O)c1ccc2c(c1)OCO2)c1nc2cc(C(F)(F)F)ccc2s1	–	–	–	–	79
O=C(CCc1ccccc1)NNc1cc(N2CCCCC2)nc(N2CCCCC2)n1	–	–	82	–	–
O=C(Nc1ccc(Cl)cn1)c1ccccc1[N+](=O)[O-]	–	–	–	–	–
CCOC(=O)Cc1csc(N/N=C/c2cccc([N+](=O)[O-])c2)n1	–	–	–	–	–
COc1ccc2[nH]c(=O)c(CN(C(=O)C(C)C)c3ccccc3OC)cc2c1	–	–	–	–	–
COc1ccc(S(=O)(=O)N2CCOC23CCN(S(=O)(=O)c2cc(C)ccc2OC)CC3)cc1	–	·	–	–	–
O=C(c1cc(-c2ccc(Cl)cc2Cl)on1)N1CCOCC1	–	–	80	–	–
COc1ccc(C)cc1NC(=O)C1CCN(S(=O)(=O)c2ccc3c(c2)C(C)(C)C(=O)N3C)CC1	–	–	–	–	–
SMILES	Mdm2-MdmX inh	Beta apoptosis	aSyn 5UTR inh	A1 inh	CSC inhib
CC(C)CC1NC(=O)N(CC(=O)Nc2cc(F)ccc2F)C1=O (stereo not drawn)	–	–	·	–	–
C/C(=N\NC(=O)c1cccc(N/N=C(\C)c2ccccc2)c1)c1ccccc1	·	–	·	–	–
CC(Sc1ccccc1F)C(=O)Nc1ccc2c(c1)OCCO2 (stereo not drawn)	–	–	·	–	–
CCCCN1C(C(=O)Nc2ncccn2)=C(O)c2ccccc2S1(=O)=O	–	–	–	–	–
Cc1ccc(S(=O)(=O)Cc2cc(F)c([N+](=O)[O-])cc2[N+](=O)[O-])cc1	–	·	–	–	102
CCCCCCSc1nsc(NC(=O)CC(C)C)n1	–	–	–	–	91
O=C(CN(Cc1ccco1)C(=O)CCC(=O)Nc1ccccn1)NCc1ccccc1	–	–	–	–	–
CCOC(=O)c1c(C)[nH]c(C)c1S(=O)(=O)NCCCN1CCOCC1	–	–	–	–	–
O=C(NC1CCN(Cc2ccccc2)CC1)C1CCN(S(=O)(=O)c2cccc([N+](=O)[O-])c2)CC1	–	–	–	–	–
CCOc1ccc(-c2cnc3ccccc3n2)cc1	–	–	92	–	–
COc1ccc(-c2cc3c(=O)n(CC(=O)Nc4ccc(Cl)cc4)ncn3n2)cc1	–	–	–	–	–
COCCNC(=O)c1oc2ccc3c(c2c1C)C(O)CC(C)(C)O3 (stereo not drawn)	–	–	–	–	–
COc1ccc(C(=O)/C=C/c2ccc(N3CCCCC3)c([N+](=O)[O-])c2)cc1	–	–	–	–	?
Cc1cc(C)cc(C(=O)Nc2nnc(SCC(=O)N3CCCc4ccccc43)s2)c1	–	–	–	–	75
CCc1ccc(NC(=O)CSC2=C(C#N)C(c3ccco3)C3=C(CCCC3=O)N2)cc1 (stereo not drawn)	–	–	–	–	–
CCCC(C)c1oc(=O)cc(O)c1C (stereo not drawn)	–	·	·	·	·
COc1ccc(-n2c(O)c(/C=N/Nc3nc(C)cc(C)n3)c3ccccc3c2=O)cc1OC	–	–	119.9	–	–
Cc1ccc(C(C)C)c(OCC(O)CN2CCc3ccccc3C2)c1 (stereo not drawn)	–	98	–	–	–
CC1=NN(c2ccc(C)cc2)C(=O)/C1=C\C=C\c1ccccc1	–	–	–	–	78
COc1ccccc1C1C(C(C)=O)=C(O)C(=O)N1c1ccc(O)cc1 (stereo not drawn)	–	–	–	–	–
CCc1nnc(NC(=O)c2ccc(S(=O)(=O)N(C)Cc3ccccc3)cc2)o1	–	–	63	–	–
CCN1/C(=C/c2sc(-c3ccccc3C)c[n+]2C)Sc2ccccc21	·	·	94.4	·	·
CC(C)c1ccc(/C=C/C2=NNC(=O)CC2)cc1	–	–	87	–	–
COc1ccc(N2CCN(S(=O)(=O)CCNC(=O)COc3ccccc3C)CC2)cc1	–	·	–	–	–
CC#CC[N+](C)(C)CCCCCCCC	–	131	–	–	–
SMILES	Mdm2-MdmX inh	Beta apoptosis	aSyn 5UTR inh	A1 inh	CSC inhib
C=CCc1cc(Cl)ccc1OCCOCCNC(C)CC (stereo not drawn)	–	–	–	–	131
COc1cccc(C(=O)Nc2ccc(C3CC3(Cl)Cl)cc2)c1 (stereo not drawn)	–	–	–	–	91
O=C(NCc1nnnn1-c1ccc(F)c(F)c1)C(=O)c1c[nH]c2ccccc12	–	–	–	–	–
COc1ccc(-c2c(C#N)c(SCC(=O)c3cc4ccccc4oc3=O)nc(C)c2C(=O)Nc2ccccc2)cc1	–	–	–	–	105
NC(=O)c1ccc(NC(=O)CNC(c2ccccc2)c2ccccc2)cc1	–	–	–	–	–
Cc1cccc(N2C(=S)N=C(Nc3c(C)cccc3C)C23CCOC(C)(C)C3)c1 (stereo not drawn)	–	82.4	–	–	–
CCSc1ccc(-c2nn(-c3ccccc3)cc2/C=C(/C#N)C(=O)NC)cc1	·	–	·	8.3	–
